# High-throughput results (PubChem)
# Most compounds without a hit are left out; they make up all but 0.86% or so of the library.
# NOD2 RIPK2 PPI – inhibitors of human NOD2-RIPK2 interaction; inhibition, % at 4.98 µM; CHO BLA complementation NOD2-RIPK2, CCF4 ratio; 0.38% of 360,000 active; O43353; AID 624267; in the data active = inhibition above about 21%
# TLR4 MyD88 comp – inhibitors of human TLR4-MyD88 binding | O00206+Q99836 | HeLa CL3-4 TLR4/MyD88 BLA complementation, FRET ratio | inhibition, % at 8.4 µM | 0.18% of 200,000 active; in the data active = inhibition above about 25%
# IDE cell inh – inhibitors of human insulin-degrading enzyme in cells. inhibition, % at 5.59 µM. P14735. 0.41% of 320,000 active. HEK cells, FAbetaB cleavage, fluorescence polarization;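 active = percent inhibition above the average of all tested compounds plus 3 SD, set per screening campaign, cut at about 16% in these data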;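 note: IDE supplied by intact live HEK cells; FP after avidin binding of uncleaved biotin substrate so inhibition keeps polarization high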
# TLR9-MyD88 block – inhibitors of human TLR9-MyD88 binding. CHO BLA complementation TLR9-MyD88, CCF4 FRET ratio. Q9NR96+Q99836. inhibition, % at 4.98 µM. 0.21% of 340,000 active;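 active = inhibition above the mean over all tested compounds plus 3 SD, cut at about 21% in these data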
# IDE act – IDE (human) activation, cell-based. AID 493087. 0.073% of 340,000 active. P14735. activation, % at 5.96 µM. HEK cells, FAbeta-B cleavage, fluorescence polarization; 0% vehicle, 100% cell-free pure enzyme wells;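 active = activation above the mean of all tested compounds plus 3 SD, set per screening campaign, cut at about 17% in these data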
# TLR4-MyD88 conf – confirmation of human TLR4-MyD88 binding inhibitors. shares compounds with TLR4 MyD88 comp. 50% of 350 active. AID 941. HeLa CL3-4 BLA complementation, CCF4 FRET ratio. inhibition, % at 8.4 µM;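 active = mean inhibition across three repeat runs above about 25% carried over from the earlier screen, limit read from the data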
# BLA inh HeLa – counter-screen for TLR4-MyD88 inhibitors: beta-lactamase reporter inhibitors; inhibition, % at 8.4 µM; HeLa BLA reporter, CCF4 FRET ratio; shares compounds with TLR4 MyD88 comp; 63% of 350 active;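 active = mean inhibition over three repeats above about 26% taken from the earlier screen, limit read from the data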;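 note: HeLa cells stably expressing beta-lactamase reporter as counterscreen for TLR4-MyD88 inhibitors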
# IDE inh confirm – confirmation of human insulin-degrading enzyme inhibitors in cells; shares compounds with IDE cell inh; HEK cells, FAbetaB cleavage, fluorescence polarization; inhibition, % at 5.59 µM; 51% of 1,200 active;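 active = mean inhibition across triplicate wells above the cutoff set by the earlier primary insulin-degrading enzyme screen, cut at about 16% in these data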
# HEK293 tox – HEK cell cytotoxicity, counter-screen for IDE inhibitors | 28% of 1,200 active | HEK293 cytotoxicity, ATP luminescence | AID 449730 | inhibition, % at 5.59 µM | shares compounds with IDE cell inh; in the data active = inhibition above about 22%
# TLR9-MyD88 cf – TLR9-MyD88 interaction inhibition, confirmation. 51% of 680 active. inhibition, % at 4.98 µM. CHO TLR9/MyD88 BLA complementation, CCF4 FRET ratio. shares compounds with TLR9-MyD88 block. AID 540250;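 active = mean inhibition across three repeats above about 21% taken from the earlier screen, limit read from the data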;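 note: blue over green emission ratio reports constitutive TLR9 MyD88 association via BLA complementation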
# BLA nonselective – non-selective beta-lactamase inhibitors in TLR9-MyD88 counter-screen; shares compounds with TLR9-MyD88 block; CHO-BLA cells, CCF4 FRET ratio, BLA reporter; inhibition, % at 4.98 µM; 7% of 680 active;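 active = mean inhibition above a 50% cutoff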;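 note: counterscreen of TLR9-MyD88 hits on CMV-driven BLA in CHO-K1 cells; higher means less blue over green ratio so more BLA blockade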
# TLR9 CHO tox – CHO cell toxicity counter-screen for TLR9-MyD88 inhibitors. inhibition, % at 4.98 µM. shares compounds with TLR9-MyD88 block. 39% of 680 active. TLR9-MyD88 CHO cells cytotoxicity, luminescence; in the data active = inhibition above about 11%
# Hits are given with their value; i = inactive; nt = no result given.
SMILES,NOD2 RIPK2 PPI,TLR4 MyD88 comp,IDE cell inh,TLR9-MyD88 block,IDE act,TLR4-MyD88 conf,BLA inh HeLa,others
Cc1ccc(C)c(NS(=O)(=O)c2ccc(OCC(=O)NCc3ccco3)cc2)c1,i,26,i,i,i,i,i,
COc1ccc(N(C)C(=O)C2CCN(S(=O)(=O)c3cccc4nonc34)CC2)c(OC)c1,i,nt,i,i,i,nt,nt,
CCCn1cnc2c(c1=O)c1nc3ccccc3nc1n2CCc1ccccc1,i,i,i,i,i,nt,nt,
CS(=O)(=O)c1nc(-c2ccccc2)cc(C(F)(F)F)n1,60,31,i,36,i,i,i,TLR9-MyD88 cf=35;BLA nonselective=i;TLR9 CHO tox=96
CCCCC(CC)Cn1c2nc3ccccc3nc2c2c(=N)oc(C)nc21 (stereo not drawn),nt,48,nt,nt,nt,i,i,
O=C(NNC(=O)C(c1ccccc1)c1ccccc1)c1ccccc1O,i,nt,nt,i,nt,nt,nt,
Oc1ccc(C[C@@H]2CNCCN2CCc2cc(C(F)(F)F)cc(C(F)(F)F)c2)cc1,i,nt,i,i,i,nt,nt,
COc1cccc(/C=C2\C(=O)N(c3cccc(C)c3)C(=O)c3ccccc32)c1,i,29,i,24,i,41,38,TLR9-MyD88 cf=46;BLA nonselective=i;TLR9 CHO tox=i
CCCCCCn1c2c(c(=N)c3c1CCC3)CCC2,i,27,i,i,i,i,i,
O=C(C1=NN(c2ccccc2)C2C(=O)N(c3cccc(Cl)c3)C(=O)C12)c1ccccc1 (stereo not drawn),35,46,31,28,i,27,45,IDE inh confirm=28;HEK293 tox=i;TLR9-MyD88 cf=25;BLA nonselective=i;TLR9 CHO tox=i
COc1ccc(N(CC(=O)N/N=C/c2ccc(-c3ccc([N+](=O)[O-])cc3)o2)S(=O)(=O)c2ccc(C)cc2)cc1Cl,i,71,i,64,i,65,95,TLR9-MyD88 cf=59;BLA nonselective=61;TLR9 CHO tox=i
CN1CCN(C2=C(Cl)C(=O)c3ccccc3C2=O)CC1,i,nt,nt,i,i,nt,nt,
Cn1c(CN2CCOCC2)nnc1SCC(=O)Nc1cc(Cl)ccc1Cl,i,nt,i,i,i,nt,nt,
O=S(=O)(c1cccc(NC(=S)N2CCN(c3ccccc3)CC2)c1)C(F)F,i,i,19.1,i,i,nt,nt,IDE inh confirm=i;HEK293 tox=i
O=C(Nc1ccc2c(c1)CCC2)C1CCN(c2c3c(nc4ncnn24)CCC3)CC1,i,i,42.0,i,i,nt,nt,IDE inh confirm=i;HEK293 tox=51.4
C=CCN(C(=O)CSc1nnnn1C)c1nc(-c2ccccc2)cs1,i,nt,nt,i,i,nt,nt,
CC(=O)NS(=O)(=O)c1ccc(NC(=S)NC(=O)COc2ccccc2C)cc1,i,34,i,i,i,i,i,
O=C(CCN1CCOCC1)Nc1ccc2c(c1)CCC2,i,25,i,i,i,i,i,
Cc1ccc(-c2nc3ccccc3[nH]2)cc1NC(=O)c1ccc2c(c1)OCO2,i,i,i,i,i,nt,nt,
CCCCCCCn1c2c(c(=N)c3c1CCC3)CCCC2,i,26,nt,i,i,i,26,
O=C(NNC(=O)c1cccc2ccccc12)c1ccc(-c2ccccc2)cc1,i,i,17.8,i,i,nt,nt,IDE inh confirm=i;HEK293 tox=46.8
N#Cc1sc2nc(-c3ccccc3)cc(-c3ccco3)c2c1N,i,40,i,22,i,26,53,TLR9-MyD88 cf=28;BLA nonselective=i;TLR9 CHO tox=i
CC(C)C(=O)N[C@H]1CCC2C3CC=C4C[C@@H](O)CC[C@]4(C)C3CC[C@@]21C (stereo partly drawn),i,nt,i,i,i,nt,nt,
c1ccc(-c2nc(CSc3nnc(-c4cccs4)o3)cs2)cc1,i,i,i,i,i,nt,nt,
Cc1ccc(C(=O)N/N=C/c2nc3ccccc3n2C)cc1,i,i,i,i,i,nt,nt,
SMILES,NOD2 RIPK2 PPI,TLR4 MyD88 comp,IDE cell inh,TLR9-MyD88 block,IDE act,TLR4-MyD88 conf,BLA inh HeLa,others
CNC(=O)c1sc(N2N=C3/C(=C/c4ccccc4)CCCC3C2c2ccccc2)nc1C (stereo not drawn),i,28,i,i,i,i,54,
CC(SC#N)C(=O)C12CC3CC(CC(C3)C1)C2 (stereo not drawn),i,i,i,i,i,nt,nt,
Fc1ccc(N2CCN(c3ccc4c(C(F)(F)F)cc(C(F)(F)F)nc4n3)CC2)cc1,i,i,i,i,i,nt,nt,
Cc1ccc[n+](C(C)C(=O)c2ccc(Cl)cc2)c1 (stereo not drawn),i,nt,i,i,i,nt,nt,
Cc1cc(Cl)ccc1NC(=S)N1CCOCC1,i,i,i,i,i,nt,nt,
CN(C)c1nc(C=C(C#N)C#N)c(Cl)n1-c1ccc(F)cc1,i,35,nt,i,i,27,i,
O=C(COc1ccc(Cl)cc1Cl)NCc1ccncc1,i,i,nt,i,i,nt,nt,
Cn1cccc1/C=C1\CCC/C(=C\c2cccn2C)C1=O,i,35,71,23,i,i,45,IDE inh confirm=118;HEK293 tox=23;TLR9-MyD88 cf=26;BLA nonselective=i;TLR9 CHO tox=i
CN(C)c1ccc(/C=C/c2cc[n+](C)cc2)cc1,i,26,i,i,i,i,i,
O=C(O)CN1C(=O)/C(=C\c2ccc(OC(=O)c3ccco3)cc2)SC1=S,i,nt,35.3,i,i,nt,nt,IDE inh confirm=159.9;HEK293 tox=i
Cc1ccc(-c2nc3sc(C(N)=O)c(N)c3c3c2CCCC3)cc1,i,i,i,i,i,nt,nt,
O=C(CNC(=O)c1ccccc1F)N/N=C/c1cn[nH]c1-c1ccccc1,i,i,i,i,i,nt,nt,
CN(C)C=Nc1c(Br)cc(Br)c2nonc12,i,25,26,i,i,i,35,IDE inh confirm=62;HEK293 tox=i
Cc1ccc2nc(-c3ccc(Cl)cc3)c(Cc3cccc(Cl)c3)n2c1,i,nt,nt,nt,nt,nt,nt,
CCOC(=O)c1ccc(CN2CCCC(C)(C(=O)NCCOC)C2)cc1 (stereo not drawn),i,nt,nt,nt,nt,nt,nt,
COc1cccc(-c2cc(C(F)(F)F)c3c(N)c(C#N)sc3n2)c1,nt,27,i,nt,nt,i,49,
COC(=O)c1cc(Sc2c(Cl)cccc2Cl)ccn1,i,i,i,i,i,nt,nt,
CCCCCCn1c(=O)[nH]c2nc3cc(N)ccc3nc2c1=O,nt,25,69,nt,nt,30,45,IDE inh confirm=93;HEK293 tox=i
Cc1ccc(-n2nnc(-c3cc4ccccc4nc3Cl)n2)cc1,i,i,i,i,i,nt,nt,
